In ChEMBL document CHEMBL2218924, “A broad activity screen in support of a chemogenomic map for kinase signalling research and drug discovery” (Biochem J, 2013):

How the values were obtained:
[1] = molecular target: Tyrosine-protein kinase Fer (Homo sapiens) (UniProt P16591); details: at 10 µM
[2] = molecular target: Tyrosine-protein kinase Fes/Fps (Homo sapiens) (UniProt P07332); details: at 1 µM
[3] = molecular target: Tyrosine-protein kinase Fes/Fps (Homo sapiens) (UniProt P07332); details: at 10 µM
[4] = molecular target: Tyrosine-protein kinase Fgr (Homo sapiens) (UniProt P09769); details: at 1 µM
Tyrosine-protein kinase Fgr (Homo sapiens), sequence (P09769 2-529 limits assumed): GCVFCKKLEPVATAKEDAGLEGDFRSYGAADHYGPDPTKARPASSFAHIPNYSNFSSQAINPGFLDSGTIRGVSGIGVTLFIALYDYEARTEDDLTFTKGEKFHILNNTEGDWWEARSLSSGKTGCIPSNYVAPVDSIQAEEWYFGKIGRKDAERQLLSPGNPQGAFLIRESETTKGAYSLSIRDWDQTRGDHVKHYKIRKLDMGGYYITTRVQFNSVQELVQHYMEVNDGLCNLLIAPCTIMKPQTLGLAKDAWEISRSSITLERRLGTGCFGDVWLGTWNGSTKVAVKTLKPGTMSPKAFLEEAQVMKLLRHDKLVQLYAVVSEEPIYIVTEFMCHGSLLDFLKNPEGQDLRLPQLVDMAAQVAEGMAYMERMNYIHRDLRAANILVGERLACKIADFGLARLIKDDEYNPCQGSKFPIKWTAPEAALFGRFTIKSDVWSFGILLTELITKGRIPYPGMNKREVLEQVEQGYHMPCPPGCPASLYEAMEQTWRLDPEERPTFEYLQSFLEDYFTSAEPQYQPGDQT

[5] = molecular target: Tyrosine-protein kinase Fgr (Homo sapiens) (UniProt P09769); details: at 10 µM
[6] = molecular target: Vascular endothelial growth factor receptor 1 (Homo sapiens) (UniProt P17948); details: at 1 µM
[7] = molecular target: Vascular endothelial growth factor receptor 1 (Homo sapiens) (UniProt P17948); details: at 10 µM
[8] = molecular target: Receptor-type tyrosine-protein kinase FLT3 (Homo sapiens) (UniProt P36888); details: at 1 µM
[9] = molecular target: Receptor-type tyrosine-protein kinase FLT3 (Homo sapiens) (UniProt P36888); details: at 10 µM
[10] = molecular target: Vascular endothelial growth factor receptor 3 (Homo sapiens) (UniProt P35916); details: at 1 µM
Vascular endothelial growth factor receptor 3 (Homo sapiens), sequence (P35916 whole entry): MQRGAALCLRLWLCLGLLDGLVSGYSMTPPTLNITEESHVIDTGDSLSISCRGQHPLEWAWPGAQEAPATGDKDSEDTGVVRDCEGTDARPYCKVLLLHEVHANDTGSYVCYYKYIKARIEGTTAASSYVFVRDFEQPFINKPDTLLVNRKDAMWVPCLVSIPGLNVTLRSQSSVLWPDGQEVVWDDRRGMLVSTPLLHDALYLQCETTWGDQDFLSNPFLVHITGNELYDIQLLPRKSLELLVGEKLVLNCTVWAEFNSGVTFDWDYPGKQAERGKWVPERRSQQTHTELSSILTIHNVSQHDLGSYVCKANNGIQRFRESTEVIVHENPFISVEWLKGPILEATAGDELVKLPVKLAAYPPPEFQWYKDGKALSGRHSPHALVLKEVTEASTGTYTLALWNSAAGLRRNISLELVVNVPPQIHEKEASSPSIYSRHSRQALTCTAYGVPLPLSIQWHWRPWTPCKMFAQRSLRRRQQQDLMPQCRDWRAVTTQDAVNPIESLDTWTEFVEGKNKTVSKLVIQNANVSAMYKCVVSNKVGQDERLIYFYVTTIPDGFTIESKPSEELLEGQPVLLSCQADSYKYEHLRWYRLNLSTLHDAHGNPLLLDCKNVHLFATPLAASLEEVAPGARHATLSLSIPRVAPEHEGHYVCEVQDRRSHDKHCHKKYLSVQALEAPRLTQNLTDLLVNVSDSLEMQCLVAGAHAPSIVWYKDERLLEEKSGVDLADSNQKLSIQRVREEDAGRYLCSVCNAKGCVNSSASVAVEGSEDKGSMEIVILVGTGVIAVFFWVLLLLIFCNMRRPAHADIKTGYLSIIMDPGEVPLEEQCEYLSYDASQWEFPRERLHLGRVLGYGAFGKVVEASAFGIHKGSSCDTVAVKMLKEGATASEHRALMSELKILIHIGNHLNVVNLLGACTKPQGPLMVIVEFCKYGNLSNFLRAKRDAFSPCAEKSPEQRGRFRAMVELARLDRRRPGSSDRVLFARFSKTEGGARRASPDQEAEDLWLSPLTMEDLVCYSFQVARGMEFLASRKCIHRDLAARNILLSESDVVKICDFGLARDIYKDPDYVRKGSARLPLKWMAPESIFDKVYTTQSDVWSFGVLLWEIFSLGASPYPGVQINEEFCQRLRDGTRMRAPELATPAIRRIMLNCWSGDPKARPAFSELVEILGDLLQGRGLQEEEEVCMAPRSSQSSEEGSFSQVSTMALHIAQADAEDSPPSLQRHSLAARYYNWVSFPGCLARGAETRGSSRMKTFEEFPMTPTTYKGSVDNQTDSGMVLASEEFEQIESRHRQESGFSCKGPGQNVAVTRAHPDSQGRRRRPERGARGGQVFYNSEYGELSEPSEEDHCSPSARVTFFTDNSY

[11] = molecular target: Vascular endothelial growth factor receptor 3 (Homo sapiens) (UniProt P35916); details: at 10 µM
[12] = molecular target: Macrophage colony-stimulating factor 1 receptor (Homo sapiens) (UniProt P07333); details: at 1 µM
[13] = molecular target: Macrophage colony-stimulating factor 1 receptor (Homo sapiens) (UniProt P07333); details: at 10 µM
[14] = molecular target: Tyrosine-protein kinase Fyn (Homo sapiens) (UniProt P06241); details: at 1 µM
Tyrosine-protein kinase Fyn (Homo sapiens), sequence (P06241 2-537 limits assumed): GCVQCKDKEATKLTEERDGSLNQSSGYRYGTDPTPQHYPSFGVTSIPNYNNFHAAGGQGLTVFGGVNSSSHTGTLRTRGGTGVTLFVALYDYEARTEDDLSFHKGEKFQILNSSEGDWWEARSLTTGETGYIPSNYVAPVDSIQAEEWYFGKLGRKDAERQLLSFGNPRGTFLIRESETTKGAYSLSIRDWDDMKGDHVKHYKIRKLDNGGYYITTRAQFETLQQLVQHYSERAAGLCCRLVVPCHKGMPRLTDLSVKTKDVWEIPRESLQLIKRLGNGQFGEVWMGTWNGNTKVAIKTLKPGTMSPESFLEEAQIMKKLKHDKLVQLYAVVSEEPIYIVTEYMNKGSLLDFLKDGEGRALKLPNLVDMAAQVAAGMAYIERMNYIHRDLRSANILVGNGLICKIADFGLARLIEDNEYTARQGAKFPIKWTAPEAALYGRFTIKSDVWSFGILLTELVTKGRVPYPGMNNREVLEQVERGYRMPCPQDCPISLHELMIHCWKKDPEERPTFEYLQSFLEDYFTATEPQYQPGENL

[15] = molecular target: Tyrosine-protein kinase Fyn (Homo sapiens) (UniProt P06241); details: at 10 µM
[16] = molecular target: T1, Mitogen-activated protein kinase kinase kinase kinase 2 (Homo sapiens) (UniProt Q12851); details: at 1 µM
T1 sequence (whole entry): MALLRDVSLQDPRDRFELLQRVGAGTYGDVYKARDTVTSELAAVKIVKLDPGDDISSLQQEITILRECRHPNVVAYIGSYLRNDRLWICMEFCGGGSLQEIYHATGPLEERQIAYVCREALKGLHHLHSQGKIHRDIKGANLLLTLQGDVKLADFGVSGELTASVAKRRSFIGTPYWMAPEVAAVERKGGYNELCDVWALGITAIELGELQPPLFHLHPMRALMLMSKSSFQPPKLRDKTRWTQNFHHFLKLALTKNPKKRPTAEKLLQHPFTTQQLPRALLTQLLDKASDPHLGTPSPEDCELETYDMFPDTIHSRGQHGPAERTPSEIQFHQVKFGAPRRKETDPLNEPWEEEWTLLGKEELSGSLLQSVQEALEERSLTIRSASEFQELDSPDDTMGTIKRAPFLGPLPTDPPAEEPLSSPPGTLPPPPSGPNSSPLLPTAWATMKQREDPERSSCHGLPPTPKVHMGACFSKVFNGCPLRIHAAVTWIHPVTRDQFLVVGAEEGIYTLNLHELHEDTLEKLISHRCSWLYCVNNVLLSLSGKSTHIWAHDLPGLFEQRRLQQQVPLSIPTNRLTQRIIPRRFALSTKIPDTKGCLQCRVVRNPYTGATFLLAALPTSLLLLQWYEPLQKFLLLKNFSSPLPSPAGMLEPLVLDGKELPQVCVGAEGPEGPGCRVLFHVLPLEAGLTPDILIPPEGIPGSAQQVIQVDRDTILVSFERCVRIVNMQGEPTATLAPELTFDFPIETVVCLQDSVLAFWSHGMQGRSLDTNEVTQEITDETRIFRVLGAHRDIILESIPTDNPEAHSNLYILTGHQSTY

[17] = molecular target: T1, Mitogen-activated protein kinase kinase kinase kinase 2 (Homo sapiens); details: at 10 µM
[18] = molecular target: G protein-coupled receptor kinase 5 (Homo sapiens) (UniProt P34947); details: at 1 µM
G protein-coupled receptor kinase 5 (Homo sapiens), sequence (P34947 whole entry, looked up): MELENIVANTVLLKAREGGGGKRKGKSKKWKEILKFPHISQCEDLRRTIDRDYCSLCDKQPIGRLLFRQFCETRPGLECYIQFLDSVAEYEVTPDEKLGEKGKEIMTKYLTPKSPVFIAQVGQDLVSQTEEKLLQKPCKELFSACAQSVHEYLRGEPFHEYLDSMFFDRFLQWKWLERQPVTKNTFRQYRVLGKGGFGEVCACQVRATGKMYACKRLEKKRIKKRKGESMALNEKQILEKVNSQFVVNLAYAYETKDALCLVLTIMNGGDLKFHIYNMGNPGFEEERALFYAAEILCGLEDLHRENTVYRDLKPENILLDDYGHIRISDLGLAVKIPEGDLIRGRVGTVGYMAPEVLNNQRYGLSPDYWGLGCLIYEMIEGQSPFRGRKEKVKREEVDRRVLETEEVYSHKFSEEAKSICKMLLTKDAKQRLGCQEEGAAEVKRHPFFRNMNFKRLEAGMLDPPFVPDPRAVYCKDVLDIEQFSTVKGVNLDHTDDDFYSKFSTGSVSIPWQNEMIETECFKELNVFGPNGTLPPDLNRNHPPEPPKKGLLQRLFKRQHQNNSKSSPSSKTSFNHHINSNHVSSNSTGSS

[19] = molecular target: G protein-coupled receptor kinase 5 (Homo sapiens) (UniProt P34947); details: at 10 µM
[20] = molecular target: G protein-coupled receptor kinase 6 (Homo sapiens) (UniProt P43250); details: at 1 µM
G protein-coupled receptor kinase 6 (Homo sapiens), sequence (P43250 whole entry, looked up): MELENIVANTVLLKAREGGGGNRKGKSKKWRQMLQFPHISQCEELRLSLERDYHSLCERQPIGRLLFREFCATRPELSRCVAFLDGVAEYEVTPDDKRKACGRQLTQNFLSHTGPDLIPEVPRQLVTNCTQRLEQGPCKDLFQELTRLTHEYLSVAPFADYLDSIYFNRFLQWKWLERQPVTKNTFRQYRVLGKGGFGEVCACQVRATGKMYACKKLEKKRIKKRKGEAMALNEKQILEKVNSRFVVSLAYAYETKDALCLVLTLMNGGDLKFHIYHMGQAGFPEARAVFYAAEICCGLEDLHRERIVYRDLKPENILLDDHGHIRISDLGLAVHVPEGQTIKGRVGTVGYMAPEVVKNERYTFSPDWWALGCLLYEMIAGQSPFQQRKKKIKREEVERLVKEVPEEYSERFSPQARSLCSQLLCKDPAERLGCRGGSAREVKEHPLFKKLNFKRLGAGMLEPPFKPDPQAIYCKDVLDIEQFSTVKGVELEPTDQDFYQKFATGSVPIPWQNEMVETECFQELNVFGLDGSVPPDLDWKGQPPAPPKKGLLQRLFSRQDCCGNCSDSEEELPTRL

Tyrosine-protein kinase Fer (Homo sapiens), sequence (P16591 whole entry, looked up): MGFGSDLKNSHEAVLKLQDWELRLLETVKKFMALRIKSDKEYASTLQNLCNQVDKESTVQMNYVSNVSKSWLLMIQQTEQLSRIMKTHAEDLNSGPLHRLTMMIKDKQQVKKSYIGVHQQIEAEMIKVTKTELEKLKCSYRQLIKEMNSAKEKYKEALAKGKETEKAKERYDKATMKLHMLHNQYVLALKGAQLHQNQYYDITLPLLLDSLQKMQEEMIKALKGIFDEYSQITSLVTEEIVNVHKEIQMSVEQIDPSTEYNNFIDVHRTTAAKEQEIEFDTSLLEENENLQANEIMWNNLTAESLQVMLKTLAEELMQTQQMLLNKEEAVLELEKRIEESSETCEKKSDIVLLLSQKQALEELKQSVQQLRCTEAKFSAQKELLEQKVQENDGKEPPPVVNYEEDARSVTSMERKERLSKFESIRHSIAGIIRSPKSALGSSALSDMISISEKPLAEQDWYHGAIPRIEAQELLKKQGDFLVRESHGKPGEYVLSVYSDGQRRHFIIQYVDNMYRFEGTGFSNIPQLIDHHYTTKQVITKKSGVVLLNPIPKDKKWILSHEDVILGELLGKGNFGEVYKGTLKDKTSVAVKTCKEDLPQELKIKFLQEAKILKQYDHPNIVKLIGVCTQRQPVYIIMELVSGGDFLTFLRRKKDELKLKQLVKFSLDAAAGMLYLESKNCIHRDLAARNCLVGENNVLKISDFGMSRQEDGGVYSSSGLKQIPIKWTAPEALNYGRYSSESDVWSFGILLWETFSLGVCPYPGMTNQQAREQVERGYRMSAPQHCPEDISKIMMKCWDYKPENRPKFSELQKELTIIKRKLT

O=c1[nH]c2ccccc2n1C1CCN(Cc2ccc(-c3nc4cc5[nH]cnc5cc4nc3-c3ccccc3)cc2)CC1
residual activity [1]: 99% | residual activity [2]: 120% | residual activity [3]: 97% | residual activity [4]: 107% | residual activity [5]: 83% | residual activity [6]: 103% | residual activity [7]: 86% | residual activity [8]: 95% | residual activity [9]: 38% | residual activity [10]: 100% | residual activity [11]: 59% | residual activity [12]: 55% | residual activity [13]: 51% | residual activity [14]: 95% | residual activity [15]: 72% | residual activity [16]: 101% | residual activity [17]: 80% | residual activity [18]: 103% | residual activity [19]: 85% | residual activity [20]: 100%

Nc1nc(Nc2ccc(S(N)(=O)=O)cc2)nn1C(=O)c1c(F)cccc1F
residual activity [18]: 78%

O=C1Cc2c([nH]c3ccc(Br)cc23)-c2ccccc2N1
residual activity [18]: 95%

Cn1c2ccccc2c2c3c(c4c5ccccc5n(CCC#N)c4c21)CNC3=O
residual activity [18]: 69%

CC(C)(C)c1cc(C=C(C#N)C#N)cc(Br)c1O
residual activity [1]: 107% | residual activity [2]: 125% | residual activity [3]: 98% | residual activity [4]: 113% | residual activity [5]: 96% | residual activity [6]: 102% | residual activity [7]: 82% | residual activity [10]: 96% | residual activity [11]: 83% | residual activity [12]: 97% | residual activity [13]: 76% | residual activity [15]: 15% | residual activity [16]: 113% | residual activity [18]: 120% | residual activity [19]: 100% | residual activity [20]: 106%

COc1ccc2c(c[n+](C)c3c4cc5c(cc4ccc23)OCO5)c1OC
residual activity [1]: 80% | residual activity [2]: 121% | residual activity [3]: 76% | residual activity [5]: 77% | residual activity [6]: 96% | residual activity [7]: 47% | residual activity [8]: 92% | residual activity [9]: 75% | residual activity [10]: 85% | residual activity [11]: 62% | residual activity [12]: 87% | residual activity [13]: 74% | residual activity [14]: 92% | residual activity [15]: 63% | residual activity [17]: 72% | residual activity [19]: 82% | residual activity [20]: 96%

Cn1nc2c3c(cccc31)C(=O)c1ccccc1-2
residual activity [18]: 102% | residual activity [20]: 93%

CN[C@@H]1C[C@H]2O[C@@](C)([C@@H]1OC)n1c3ccccc3c3c4c(c5c6ccccc6n2c5c31)C(=O)NC4
residual activity [6]: 0% | residual activity [7]: -1% | residual activity [8]: -1% | residual activity [9]: -1% | residual activity [17]: 0%

Nc1nc(Nc2ccc(S(N)(=O)=O)cc2)nn1C(=S)Nc1c(F)cccc1F
residual activity [18]: 77%

N/C(=N\[N+](=O)[O-])N/N=C\c1ccc(-c2cccc([N+](=O)[O-])c2)o1
residual activity [6]: 86% | residual activity [7]: 72% | residual activity [8]: 73% | residual activity [9]: 48% | residual activity [10]: 58% | residual activity [11]: 42% | residual activity [12]: 67% | residual activity [13]: 65% | residual activity [14]: 77% | residual activity [15]: 83% | residual activity [17]: 87% | residual activity [20]: 97%

COc1ccc2c(c1)/C(=C/c1cnc[nH]1)C(=O)N2
residual activity [4]: 69% | residual activity [5]: 16% | residual activity [8]: 10% | residual activity [9]: 0% | residual activity [12]: 41% | residual activity [13]: 14% | residual activity [14]: 67% | residual activity [15]: 25% | residual activity [16]: 23% | residual activity [17]: 3%

O=C1c2ccccc2-c2nc3nnnn3nc21
residual activity [1]: 103% | residual activity [4]: 104% | residual activity [5]: 78% | residual activity [8]: 103% | residual activity [9]: 78% | residual activity [11]: 70% | residual activity [18]: 107% | residual activity [19]: 77%

CCCC(=O)Oc1ccc2[nH]c(C(=O)c3cc4ccccc4[nH]3)cc2c1
residual activity [18]: 104% | residual activity [20]: 93%

CCn1cnc2c(Nc3cccc(Cl)c3)nc(N[C@@H]3CCCC[C@@H]3N)nc21
residual activity [1]: 39% | residual activity [2]: 55% | residual activity [3]: 9% | residual activity [4]: 18% | residual activity [5]: 3% | residual activity [6]: 63% | residual activity [7]: 15% | residual activity [8]: 18% | residual activity [9]: 1% | residual activity [10]: 50% | residual activity [11]: 2% | residual activity [12]: 54% | residual activity [13]: 11% | residual activity [14]: 8% | residual activity [15]: 0% | residual activity [16]: 43% | residual activity [17]: 7% | residual activity [18]: 96% | residual activity [19]: 66% | residual activity [20]: 91%

CC(C)(C)n1nc(Cc2cccc3ccccc23)c2c(N)ncnc21
residual activity [18]: 108%

COC(=O)[C@@]1(O)C[C@H]2O[C@]1(C)n1c3ccccc3c3c4c(c5c6ccccc6n2c5c31)C(=O)NC4
residual activity [1]: 0% | residual activity [2]: 7% | residual activity [3]: 1% | residual activity [4]: 3% | residual activity [5]: -1% | residual activity [6]: 0% | residual activity [7]: 0% | residual activity [8]: 0% | residual activity [9]: 1% | residual activity [10]: 0% | residual activity [11]: 1% | residual activity [12]: 2% | residual activity [13]: 1% | residual activity [14]: 4% | residual activity [15]: 0% | residual activity [16]: 0% | residual activity [17]: 1% | residual activity [18]: 40% | residual activity [19]: 5% | residual activity [20]: 36%

O=[N+]([O-])/C=C/c1ccc2c(c1)OCO2
residual activity [1]: 98% | residual activity [2]: 113% | residual activity [3]: 77% | residual activity [4]: 90% | residual activity [5]: 92% | residual activity [6]: 97% | residual activity [7]: 91% | residual activity [8]: 95% | residual activity [9]: 69% | residual activity [10]: 88% | residual activity [11]: 95% | residual activity [12]: 87% | residual activity [13]: 100% | residual activity [14]: 105% | residual activity [15]: 92% | residual activity [16]: 92% | residual activity [17]: 86% | residual activity [18]: 106% | residual activity [19]: 91% | residual activity [20]: 105%

COc1cc2nccc(Oc3ccc(NC(=O)Nc4cc(C)on4)c(Cl)c3)c2cc1OC
residual activity [18]: 105%

COc1cc2ncnc(Nc3ccc(OCc4ccccc4)cc3)c2cc1OC
residual activity [1]: 98% | residual activity [2]: 131% | residual activity [3]: 97% | residual activity [4]: 67% | residual activity [5]: 42% | residual activity [6]: 57% | residual activity [7]: 27% | residual activity [8]: 40% | residual activity [9]: 24% | residual activity [10]: 6% | residual activity [11]: 2% | residual activity [12]: 20% | residual activity [13]: 11% | residual activity [14]: 79% | residual activity [15]: 64% | residual activity [16]: 101% | residual activity [17]: 85% | residual activity [18]: 101% | residual activity [19]: 97% | residual activity [20]: 98%

O=C1NC(=O)c2c1c1c3ccccc3n3c1c1c2c2ccccc2n1C1CCC3O1
residual activity [1]: 20% | residual activity [2]: 90% | residual activity [3]: 99% | residual activity [6]: 7% | residual activity [7]: 4% | residual activity [8]: 24% | residual activity [9]: 3% | residual activity [10]: 0% | residual activity [11]: 2% | residual activity [12]: 30% | residual activity [13]: 26% | residual activity [14]: 81% | residual activity [15]: 75% | residual activity [16]: 20% | residual activity [17]: 10%

CC(C)[C@H](CO)Nc1nc(Nc2cccc(Cl)c2)c2ncn(C(C)C)c2n1
residual activity [1]: 26% | residual activity [2]: 79% | residual activity [3]: 19% | residual activity [4]: 23% | residual activity [5]: 0% | residual activity [6]: 88% | residual activity [7]: 43% | residual activity [8]: 17% | residual activity [9]: 2% | residual activity [10]: 42% | residual activity [11]: 3% | residual activity [12]: 70% | residual activity [13]: 34% | residual activity [14]: 4% | residual activity [15]: -1% | residual activity [16]: 75% | residual activity [17]: 23% | residual activity [18]: 97% | residual activity [19]: 82%
